Bioassay records as filed in PubChem.
This excerpt belongs to a sample that is enriched for hits.
Cruzain inh noDet: blocks cruzain activity in detergent-free assay; P25779; purified cruzain, Z-FR-AMC fluorescence, no detergent; Potency, µM, usual class: inhibitors; 200,000 tested, 2.3% active; AID 1476; also: nearly all actives have a fitted effect of over 40% in size
Target sequence (P25779 123-467 limits assumed): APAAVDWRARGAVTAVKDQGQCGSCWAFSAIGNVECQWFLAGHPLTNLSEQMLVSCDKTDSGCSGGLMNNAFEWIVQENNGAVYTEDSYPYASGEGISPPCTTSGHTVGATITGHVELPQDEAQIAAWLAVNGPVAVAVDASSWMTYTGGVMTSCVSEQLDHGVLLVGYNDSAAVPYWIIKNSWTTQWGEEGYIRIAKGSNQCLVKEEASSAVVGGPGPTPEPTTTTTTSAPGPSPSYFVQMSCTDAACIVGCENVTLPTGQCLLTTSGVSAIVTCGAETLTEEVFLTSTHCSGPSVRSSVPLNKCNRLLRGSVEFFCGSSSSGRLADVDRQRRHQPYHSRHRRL
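Purified cruzain at 1.5 nM, pre-incubated 15 min with compound at room temperature in 100 mM sodium acetate pH 5.5, 5 mM DTT, 0.00005% Triton X-100. Reaction started with 2 uM Z-FR-AMC; AMC fluorescence increase over 60 s gives rate.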
NS1 inh: inhibitors of influenza NS1 protein function | AID 2326 | Potency, µM (titrated, usually from 46.1 µM) | 270,000 tested, 0.4% active; calls by dose curve; also: actives are rising curves; nearly all actives have a fitted effect of over 50% in size
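In this qHTS, NS1 from influenza A is expressed in budding yeast, where it slows growth. Cells are switched from glucose to 2% galactose medium (pH 6.0, -URA), treated with compound, and growth recovery is read at OD600.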
Cruzain Triton: inhibitors of Trypanosoma cruzi cruzain with detergent; P25779; purified cruzain, Z-FR-AMC fluorescence, 0.01% Triton; Potency, µM, most hits filed as inhibitors; 200,000 tested, 0.43% active; also: nearly all actives have a fitted effect of over 40% in size
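Steps: dispense cruzain (1.5 nM final) in acetate buffer pH 5.5 with DTT and 0.01% Triton X-100; pin-transfer compounds; incubate 15 min RT; add Z-FR-AMC (2 uM final); read fluorescence every 30 s, using the 60 s intensity change.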
Each line names hits and unclear results; the compound was inactive in the other large screens. Unless noted, calls follow the shape of the dose curve; as a rule, active = well fitted curve in the direction sought with a large enough effect; inconclusive = small, poorly fitted or top-dose-only effect, or another doubt; inactive = no such curve, though single readings can be large; an effect the other way counts as inactive or inconclusive.

Cc1cc(N)c2ccccc2n1	none (no result: Cruzain inh noDet, Cruzain Triton)
COc1ccc(CCNC(=O)CCCCCn2c(=O)[nH]c3cc(OC)c(OC)cc3c2=O)cc1OC	none (no result: NS1 inh)
Cc1nc(N2CCOCC2)c2nc(-c3ccccc3)n(CC3CCN(C)CC3)c2n1	none (no result: NS1 inh)
CCOc1ccccc1C(=O)NCc1ccc2c(c1)CCN2C(=O)c1ccccc1	none (no result: NS1 inh)
COc1cc(CCNC(C)=O)c(C(=O)/C=C/c2cccc(OC)c2OC)cc1OC	none (no result: NS1 inh)
CNC(=O)[C@H]1O[C@@H](n2cnc3c(N)ncnc32)[C@H](O)[C@H]1O	NS1 inh inconclusive
COc1cccc(C(=O)Nc2cc(C(=O)NCCc3ccccc3)ccc2Cl)c1	none
CC(C)c1ccc2nc(NC(=O)C3CC3)sc2c1	none (no result: Cruzain inh noDet, Cruzain Triton)
Cc1cc(N)c2ccccc2[n+]1CCCCCCCCCCCCCC[n+]1c(C)cc(N)c2ccccc21	Cruzain inh noDet 20µM, Cruzain Triton 13µM
Cc1cccc(-n2c(CNC(=O)c3cccc(F)c3)nnc2SCC(=O)Nc2ccccc2F)c1	Cruzain inh noDet inconclusive (no result: NS1 inh)
O=C(Oc1ccc(OC(=O)c2ccco2)c(S(=O)(=O)c2ccc(Br)cc2)c1)c1ccco1	Cruzain inh noDet 25µM
C=CCc1ccccc1OCCSc1nc(-c2cccs2)nc2cc(=O)[nH]n12	Cruzain inh noDet 7.94µM (no result: NS1 inh)
COc1ccc(Cn2c(NCC(C)C)nc3c2c(=O)n(C)c(=O)n3C)cc1	none (no result: NS1 inh)
C[C@@H]1O[C@H](OC2[C@@H](O)[C@H](O)C(O)[C@H](O)[C@H]2O)[C@@H](N)C[C@@H]1N=C(N)C(=O)O (some centres not stated)	none
Cn1c(CCNC(=O)C(C)(C)C)nc2ccccc21	none
Cc1nn(-c2ccccc2)c(/N=C/c2ccc(O)cc2)c1-c1ccccc1	none
CCCn1c(C)nc2c(NCCCCN3CCCC3)nc(C)nc21	none (no result: NS1 inh)
O=C(CCSc1ccccc1)Nc1nc2c(s1)COc1ccccc1-2	Cruzain inh noDet 31.6µM
CC(C)(C)c1ccc(S(=O)(=O)/C=C/C#N)cc1	none
COc1ccc(-c2csc(N(CC3CCCO3)C(=O)c3ccc(C)cc3)n2)cc1 (configuration not stated)	Cruzain inh noDet 20µM
CCCCCCc1cc2cc(S(=O)(=O)c3ccc(F)cc3)c(=O)oc2cc1O	Cruzain inh noDet 25.1µM
Nc1ccc(C(=O)n2c3ccccc3c3ccccc32)cc1	Cruzain inh noDet 25.1µM
COc1cc(CC(=O)O)ccc1OCc1ccccc1	none (no result: Cruzain inh noDet, Cruzain Triton)
Cc1ccccc1CCNCc1c(C(=O)O)c(C)n(Cc2c(F)cccc2Cl)c1C	none (no result: NS1 inh)
CSc1nc(NCCOCCO)c2sc3nc(-c4ccco4)c4c(c3c2n1)CCC4	NS1 inh inconclusive, Cruzain Triton 7.94µM
Clc1cccc(N/N=C/c2ccc(N3CCOCC3)s2)c1	Cruzain inh noDet 31.6µM
CCC(=O)Nc1cc(-c2cc3ccccc3oc2=O)ccc1OC	none (no result: Cruzain inh noDet, Cruzain Triton)
O=C(Nn1c(O)c(C=C2N=c3ccccc3=N2)sc1=S)c1ccccc1Cl	none
CCc1ccc2[nH]c3nc(SCCN4CCOCC4)nnc3c2c1	none (no result: Cruzain inh noDet, Cruzain Triton)
O=C(Nc1ccc2c(c1)OCO2)c1cc(-c2cccnc2)nc2ccccc12	none (no result: Cruzain inh noDet, Cruzain Triton)
CCOc1ccc2[nH]c3ncccc3c(=O)c2c1	none (no result: Cruzain inh noDet, Cruzain Triton)
CCOc1cc(NC(=S)Nc2ccccc2)c(OCC)cc1NC(=O)c1ccc(OC)cc1	Cruzain inh noDet 16µM, NS1 inh inconclusive
Cc1cc(C(=O)COC(=O)CC2Sc3ccccc3NC2=O)c(C)n1-c1ccc(Br)cc1 (configuration not stated)	Cruzain inh noDet 3.98µM, NS1 inh inconclusive
COc1cc2nc(SCc3ccc(C(F)(F)F)cc3)n(Cc3cccs3)c(=N)c2cc1OC	Cruzain inh noDet inconclusive
Cc1ccc2oc(C(=O)Nc3sc4c(c3C(=O)NCc3ccccc3)CCCC4)cc(=O)c2c1	none (no result: NS1 inh)
CC(C)c1ccccc1NC(=O)COc1ccc2c(=O)c(Oc3ccc4ccccc4c3)coc2c1	Cruzain inh noDet 32µM
CCOc1cc(/C=N/NC(N)=O)cc(Br)c1OCC(=O)Nc1ccccc1C	Cruzain inh noDet inconclusive
CN(C)C(=O)c1nc2ccccc2s1	none
COc1cc(OC)c(NC(=O)CCCn2nc(C)c3sc4ccccc4c3c2=O)cc1Cl	none (no result: NS1 inh)
O=C(Nc1nnc(CC2=CCCCC2)s1)c1cccs1	none
Cc1ccc(NC(=O)CSc2nc(-c3ccc(C(C)(C)C)cc3)nc3cc(=O)[nH]n23)cc1C	Cruzain inh noDet 3.98µM (no result: NS1 inh)
CC(C)CCNc1nc(-c2ccco2)c2c(c1C#N)CCCC2	Cruzain inh noDet inconclusive, Cruzain Triton inconclusive
COc1ncc2nc(-c3cc(F)cc(F)c3)c(=O)n(CCc3ccccc3)c2n1	none (no result: NS1 inh)
CC(=O)c1ccc(N2C(=O)N(Cc3ccc(F)cc3)c3ccccc3S2(=O)=O)cc1	none (no result: NS1 inh)
CCCCCCCCCCCCCCCC(O)C(N)CO (configuration not stated)	Cruzain inh noDet inconclusive, Cruzain Triton 17.8µM
O=C(NC(=S)Nc1cc(-c2nc3ccccc3[nH]2)ccc1Cl)c1ccc2c(c1)OCO2	Cruzain inh noDet 31.6µM, Cruzain Triton 17.8µM
CCN(CC)c1ccc(NC(=O)CCCN2C(=O)C(c3ccccc3)Oc3cccnc32)c(C)c1 (configuration not stated)	none (no result: NS1 inh)
O=C(CCc1ccccc1)NC(NC(=S)Nc1ccc(Cl)cc1)C(Cl)(Cl)Cl (configuration not stated)	Cruzain inh noDet 25.1µM
Nc1nc(Nc2ccccc2)nc2ccccc12	Cruzain inh noDet 25.1µM, Cruzain Triton inconclusive
Cc1ccc(C)c(CN2C(=O)c3ccccc3Sc3ccc(C(=O)NCc4ccco4)cc32)c1	Cruzain inh noDet inconclusive (no result: NS1 inh)
Cc1ccc(-c2[nH]nc3c2C(c2ccccc2OC(=O)N2CCOCC2)C(C#N)=C(N)O3)cc1 (configuration not stated)	Cruzain inh noDet 25.1µM
C[C@H](Br)CN(C[C@H](C)Br)c1ccc2c(c1)Cc1ccccc1-2	none
N#C/C(=C(/O)CSc1ccccn1)c1nc2ccccc2s1	none (no result: Cruzain inh noDet, Cruzain Triton)
CC(C)c1ccc(OCC(=O)NC(=S)Nc2ccc3c4c(cccc24)CC3)cc1	Cruzain inh noDet 25µM
COc1ccc(CN2COc3ccc4c(-c5ccccc5)cc(=O)oc4c3C2)cc1OC	Cruzain inh noDet inconclusive (no result: NS1 inh)
COC(=O)c1sccc1NC(=O)c1cc(-c2cccc(C)c2)nc2ccccc12	Cruzain inh noDet 10µM
Oc1c(Cl)c(Cl)c(Cl)c(Cl)c1Cl (tested in a mixture with another compound)	none (no result: NS1 inh)
C[n+]1ccccc1/C=N/O	none
CCc1c(C)sc2c1CCN(C(=O)Nc1ccc(F)c(Cl)c1)C2c1ccc(F)cc1 (configuration not stated)	Cruzain inh noDet 10µM (no result: NS1 inh)
CCOC(=O)c1ccccc1NC(=O)C(=O)Nc1ccc2nc3n(c(=O)c2c1)CCCCC3	none (no result: NS1 inh)
COc1ccc(S(=O)(=O)c2c(Nc3ccc(C)cc3C)sc(C(=O)c3ccc(F)cc3)c2N)cc1	Cruzain inh noDet 5.01µM (no result: NS1 inh)
CC(=O)Nc1ccc2nc(NC(=O)CS(=O)(=O)c3ccc(C)cc3)sc2c1	none (no result: NS1 inh)
O=C(Nc1ccc(Cl)c(Cl)c1)Nc1nnc(CC2=CCCCC2)s1	Cruzain inh noDet 25µM
O=C(C1=NN(c2ccccc2)C2C(=O)N(c3cccc(Cl)c3)C(=O)C12)c1ccccc1 (configuration not stated)	Cruzain inh noDet inconclusive
COc1ccccc1CNC(=O)c1cc2cccc3c2n1CCS3	Cruzain inh noDet 25µM (no result: NS1 inh)
NS(=O)(=O)c1cccc(NC(=O)c2cc(-c3cccs3)nc3ccccc23)c1	none (no result: Cruzain inh noDet, Cruzain Triton)
COc1cccc([C@@H]2Oc3ccc(Br)cc3C[C@H]2OC(=O)NCCc2ccc(OC)c(OC)c2)c1	none (no result: NS1 inh)
